DT40 TDP1 CPT = growth inhibition of DT40 Tdp1-/-;hTDP1 cells with camptothecin (screen for TDP1 inhibitors) | chicken DT40 Tdp1-/-;hTDP1 cells + 20 nM CPT, ATP luminescence, 48 h | Potency, µM (series often up to 46.2 µM), hits mostly inhibitors | 420,000 compounds, 12% hits | AID 686979; further: nearly all actives have a fitted effect of over 55% in size
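Chicken DT40 Tdp1-/- cells complemented with human TDP1, 400 cells/well, exposed to compounds plus 20 nM camptothecin for at least 48 h at 37 C; viability read as ATP content by CellTiter-Glo luminescence.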
HepG2 tox = HepG2 cytotoxicity, counter-screen for TGF-b inhibitors. HepG2 CAGA-GFP viability, ATP luminescence, 18 h. Potency, µM (highest dose often 46.1 µM), actives largely listed as cytotoxic. 410,000 compounds, 0.76% hits
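HepG2 CAGA-GFP cells (1000/well, DMEM with 1% FBS) received compound, then TGF-beta at 500 pg/mL final, and were incubated 18 hours at 37 degrees C. Viability was read by CellTiter-Glo luminescence. Media-only wells were set as complete cell-killing and DMSO as no toxicity.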
IL1B secr inh = blocks inflammasome-driven IL-1 beta release | 360,000 compounds, 4.7% hits | activity change, % at 57.5 µM | AID 743279 | THP-1 LPS/ATP IL-1B secretion, AlphaLISA, 16 h; stronger effect = lower value; in the data active means activity change below about -50%; inconclusive means mostly about -30% to -49%
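THP-1 cells pretreated 1 hr with compounds (up to 57.5 uM final), then stimulated with LPS (250 ng/mL final) plus ATP (1.25 mM final); secreted IL-1B measured by AlphaLISA after 16 hr, decreased signal indicating inhibition.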
TDP1 block = TDP1 (human) enzyme inhibition. Q9NUW8. 350,000 compounds, 0.28% hits. AID 485290. recombinant TDP1, AlphaScreen DNA substrate cleavage. Potency, µM (doses to about 130 µM), usual class: inhibitors; further: nearly all actives have a fitted effect of over 40% in size
Target sequence (Q9NUW8 whole entry, looked up): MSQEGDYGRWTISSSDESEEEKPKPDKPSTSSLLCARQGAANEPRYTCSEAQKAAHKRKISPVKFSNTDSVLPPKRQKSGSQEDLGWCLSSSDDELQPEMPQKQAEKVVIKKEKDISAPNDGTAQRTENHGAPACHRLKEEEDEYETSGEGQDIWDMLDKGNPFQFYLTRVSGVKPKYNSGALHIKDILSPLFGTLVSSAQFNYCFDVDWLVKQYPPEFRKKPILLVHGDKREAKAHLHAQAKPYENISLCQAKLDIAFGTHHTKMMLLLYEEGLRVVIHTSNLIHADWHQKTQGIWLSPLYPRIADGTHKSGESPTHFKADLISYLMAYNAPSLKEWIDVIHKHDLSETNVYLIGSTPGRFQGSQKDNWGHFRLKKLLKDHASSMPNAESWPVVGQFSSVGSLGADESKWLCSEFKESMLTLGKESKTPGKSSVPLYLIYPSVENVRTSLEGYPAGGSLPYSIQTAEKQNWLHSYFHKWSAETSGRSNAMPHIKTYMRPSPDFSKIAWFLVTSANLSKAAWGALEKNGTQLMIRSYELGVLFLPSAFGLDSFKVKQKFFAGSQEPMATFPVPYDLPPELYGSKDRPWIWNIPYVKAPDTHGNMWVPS
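Enzyme-compound mixtures sat 15 min at room temperature, followed by a 5 min reaction with 15 nM final substrate and 10 min with AlphaScreen beads. Recombinant human Tdp1 was used at 1 nM final.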
TDP1 cell noCPT = qHTS for Inhibitors of human tyrosyl-DNA phosphodiesterase 1 (TDP1): qHTS in cells in absence of CPT; AID 686978, 2013; DT40 Tdp1-/- hTDP1 cells, no CPT, ATP luminescence, 48 h; 420,000 compounds, 15% hits; Potency, µM (titrated, usually from 46.2 µM), usual class: inhibitors; further: nearly all actives have a fitted effect of over 55% in size
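Camptothecin absent (DMSO only). Human TDP1-complemented DT40 knockout cells, 400 cells/well, 37 °C for minimum 48 hr; ATP measured via CellTiter-Glo, 30 min dark incubation, luminescence.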
TGFb inhibitor = blocks TGF-b signaling; AID 588855; Potency, µM (series often up to 46.1 µM), usual class: inhibitors; HepG2 CAGA-GFP TGF-b/SMAD3 reporter, GFP fluorescence, 18 h; TGF-beta stimulated, 500 pg/mL final; 410,000 compounds, 1.2% hits; further: nearly all actives have a fitted effect of over 65% in size
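HEPG2 CAGA-GFP cells (1000/well, DMEM with 1% FBS) were pre-incubated 2 h at 37 degrees C, given compound by pin tool, then stimulated with TGF-beta at 500 pg/mL final for 18 h before per-cell GFP fluorescence imaging.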
Large screens that a line does not name were inactive. The list is not random: actives were taken first. Their share in the collection is about 18%. Unless noted, the call rests on the fitted dose curve; in most records, active means well fitted curve in the direction sought with a large enough effect; inconclusive means small, poorly fitted or top-dose-only effect, or another doubt; inactive means no such curve, though single readings can be large; an effect the other way counts as inactive or inconclusive.

CCc1ccc2nc(N(Cc3cccnc3)C(=O)c3cccs3)sc2c1	DT40 TDP1 CPT inconclusive, TDP1 cell noCPT inconclusive (no result: IL1B secr inh)
O=[N+]([O-])c1cc(S(=O)(=O)N2CCOCC2)ccc1NS(=O)(=O)c1ccccc1	IL1B secr inh -82.9, TGFb inhibitor inconclusive
COc1ccc(OC)c(CCNC(=O)c2ccc(CS(=O)(=O)c3ccc(Br)cc3)o2)c1	DT40 TDP1 CPT 21µM, TDP1 cell noCPT inconclusive, TGFb inhibitor inconclusive
Cc1ccc(C(=O)c2ccccc2C(=O)OCC(=O)N2C(C)CCCC2C)cc1 (configuration not stated)	DT40 TDP1 CPT inconclusive, IL1B secr inh inconclusive, TDP1 cell noCPT inconclusive
FC(F)(F)c1cc(-c2ccccn2)nc2cc(-c3ccccc3)nn12	none
O=C(Cn1cncn1)NCCC(c1ccccc1)c1ccccc1	none
O=C(Oc1cccc2cccnc12)c1cccc([N+](=O)[O-])c1	DT40 TDP1 CPT 0.92µM, IL1B secr inh -99, TDP1 cell noCPT 0.73µM
CCOc1ccc(C(=O)NNC(=O)C2CC(=O)N(c3ccc(C)cc3)C2)cc1 (configuration not stated)	none
Cc1cc(-c2nsc(=O)o2)c(S(C)(=O)=O)s1	DT40 TDP1 CPT 21µM, TDP1 cell noCPT 16µM
CCCc1[nH]nc2c1C(c1ccccc1OCC)C(C#N)=C(N)O2 (configuration not stated)	DT40 TDP1 CPT inconclusive, IL1B secr inh inconclusive
COC(C(=O)Nc1ccc(S(=O)(=O)Nc2ccc(F)cc2)cc1)c1ccccc1 (configuration not stated)	DT40 TDP1 CPT inconclusive, IL1B secr inh -101, TDP1 cell noCPT inconclusive
CCCCCCn1cc(CN2CC(N(C)CCC)CS2(=O)=O)nn1 (configuration not stated)	none (no result: HepG2 tox, TDP1 block, TGFb inhibitor)
CN(Cc1ccccc1)C(=O)c1cccc(NC(=O)Cc2ccc(NC(=O)C3CCN(C(=O)C4CCC4)CC3)cc2)c1	DT40 TDP1 CPT inconclusive, TDP1 cell noCPT 23.1µM (no result: TDP1 block)
Clc1cccc(CSc2ccc(-c3cccs3)nn2)c1	TDP1 cell noCPT inconclusive (no result: IL1B secr inh)
CC(=O)C1=CCC(c2ccc(F)cc2)N(S(=O)(=O)c2ccc(C)cc2)C1 (configuration not stated)	DT40 TDP1 CPT inconclusive, TDP1 cell noCPT 18µM, TGFb inhibitor inconclusive (no result: TDP1 block)
Cc1ccc(S(=O)(=O)N2CCOCC2)cc1NC(=O)C(c1ccc(Cl)cc1)C(C)C (configuration not stated)	DT40 TDP1 CPT inconclusive, IL1B secr inh -58, TDP1 cell noCPT inconclusive, TGFb inhibitor inconclusive
COC(=O)c1c(NC(=O)CN2C(=O)NC3(CCC(C(C)(C)C)CC3)C2=O)sc2c1CCCCC2 (configuration not stated)	TDP1 cell noCPT inconclusive
C/C(=N\NC(=O)c1c(Br)c(C)nn1C)c1cccc(NC(=O)C2CCC2)c1	TDP1 cell noCPT inconclusive
O=C(c1ccccc1)c1sc(N2CCCCCC2)nc1-c1ccccc1	DT40 TDP1 CPT inconclusive, TDP1 block inconclusive, TDP1 cell noCPT 15µM, TGFb inhibitor inconclusive
CC(C)C[C@H]1CN([C@@H](Cc2ccc(O)cc2)CN2CCC[C@@H]2CN2C(=S)NC[C@@H]2Cc2ccccc2)C(=S)N1CC1CCCCC1	DT40 TDP1 CPT 16µM, TDP1 cell noCPT 16µM, TGFb inhibitor 11µM (no result: TDP1 block)
COc1ccc(Nc2ccc(S(=O)(=O)N3CCCCC3)cc2[N+](=O)[O-])cc1Cl	DT40 TDP1 CPT inconclusive, TDP1 cell noCPT inconclusive (no result: TDP1 block)
O=C(Cc1csc(-c2cccc(F)c2)n1)Nc1cccc(S(=O)(=O)NC2=NCCC2)c1	none (no result: TDP1 block)
CCCCNC(=O)C(C)N(CCN(C)C)C(=O)CCCN1C(=O)NC(c2ccc([N+](=O)[O-])cc2)C(C(=O)OCc2ccccc2)=C1C (configuration not stated)	DT40 TDP1 CPT 18µM, IL1B secr inh -79, TDP1 cell noCPT 23µM, TGFb inhibitor inconclusive
CC(O)CN(CCN(CC(C)O)CC(C)O)CC(C)O (configuration not stated)	none (no result: HepG2 tox, IL1B secr inh, TDP1 block, TGFb inhibitor)
CCCNC(=O)C[C@@H]1C[C@H]2c3cc(NC(=O)c4ccc5c(c4)OCO5)ccc3O[C@H]2[C@@H](CO)O1	DT40 TDP1 CPT 23µM, TDP1 cell noCPT 15µM (no result: TDP1 block)
Cc1cc(C)cc(NC(=O)CN(Cc2ccccc2)S(C)(=O)=O)c1	DT40 TDP1 CPT inconclusive, TDP1 cell noCPT 13µM
CCOc1ccc(-n2nc(CO)c(C(=O)NCC(c3ccccc3)c3ccccc3)n2)cc1	none (no result: IL1B secr inh)
Cc1ccc(/C=C2\SC(=S)N(CCCC(=O)Nc3cccnc3)C2=O)cc1	DT40 TDP1 CPT inconclusive, IL1B secr inh inconclusive, TDP1 cell noCPT inconclusive
CC(C)(CNS(=O)(=O)c1cccs1)N1CCOCC1	none
CC(C)CCn1c(=O)c2ccccc2n2c(CN3CCOCC3)nnc12	DT40 TDP1 CPT inconclusive
O=C(COc1cccc(Cl)c1)Nc1cc(S(=O)(=O)N2CCOCC2)ccc1N1CCOCC1	DT40 TDP1 CPT inconclusive, IL1B secr inh inconclusive, TDP1 cell noCPT 18µM
O=C(CN1C(=O)NC2(CCCCC2)C1=O)Oc1ccc2ccc(=O)oc2c1	none
Cc1ccc(S(=O)(=O)N2[C@@H](c3ccc(C(C)(C)C)cc3)C(C(=O)O)=CC[C@H]2c2ccc(Cl)cc2)cc1	DT40 TDP1 CPT 23µM, TDP1 cell noCPT inconclusive, TGFb inhibitor inconclusive
CCNc1nc(C#N)nc2c1ncn2-c1cccc(Cl)c1	none (no result: DT40 TDP1 CPT, HepG2 tox, IL1B secr inh, TDP1 cell noCPT, TGFb inhibitor)
CCCCCOc1ccc(C(=O)N(Cc2ccco2)C2CCS(=O)(=O)C2)cc1 (configuration not stated)	DT40 TDP1 CPT inconclusive, TDP1 cell noCPT inconclusive
COc1ccccc1N1CCN(S(=O)(=O)c2ccc(NC(C)=O)cc2)CC1	none (no result: TDP1 block)

Screening data from PubChem.
